Source: the supplement of paper PMC6555819

Columns and labels:
Test in all cases: PBM binding z-score (relative to random genomic background probes); higher = stronger binding; sequences stand for … in GC…GCGATTGACAGCGTAGAATGAAGG
[1] = test system: FXR:RXRa (NR concentration 270 nM, RXRa partner concentration 90 nM)
Outline: (§1)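 Custom Agilent 4×180K protein-binding microarrays carried double-stranded probes, each with a 34-nt variable region. These regions held direct-repeat seeds, single-nucleotide variants, half-site ablations and random human genomic background sequences. Ligand-free nuclear receptor dimers were incubated on the arrays for 1 h, antibodies against each partner (one per run) detected binding, and scanned fluorescence was regression-normalized. Binding z-scores take the random background probes as reference.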

[2] = test system: LXRa:RXRa (NR concentration 270 nM, RXRa partner concentration 90 nM)
Outline: as §1

[3] = test system: LXRa homodimer (NR concentration 270 nM)
Outline: as §1

[4] = test system: LXRb:RXRa (NR concentration 270 nM, RXRa partner concentration 90 nM)
Outline: as §1

[5] = test system: LXRb homodimer (NR concentration 270 nM)
Outline: as §1

[6] = test system: PPARa:RXRa (NR concentration 270 nM, RXRa partner concentration 90 nM)
Outline: as §1

[7] = test system: PPARg:RXRa (NR concentration 180 nM, RXRa partner concentration 90 nM)
Outline: as §1

[8] = test system: PPARg:RXRa 270nM:90nM, anti-RXR (NR concentration 270 nM, RXRa partner concentration 90 nM)
Outline: as §1

[9] = test system: PPARg:RXRa 30nM:10nM, anti-RXR (NR concentration 30 nM, RXRa partner concentration 10 nM)
Outline: as §1

[10] = test system: PPARg:RXRa 90nM:30nM, anti-RXR (NR concentration 90 nM, RXRa partner concentration 30 nM)
Outline: as §1

Sequence	PBM binding z-score [1]	PBM binding z-score [2]	PBM binding z-score [3]	PBM binding z-score [4]	PBM binding z-score [5]	PBM binding z-score [6]	PBM binding z-score [7]	PBM binding z-score [8]	PBM binding z-score [9]	PBM binding z-score [10]
TCATATAGGTAATACAGGTAAAAGTCGGCATCTA	1.15	1.13	0.377	0.915	0.455	1.48	1.61	2.58	4.14	3.49
ACTAGCAGGCCAAGGGTCACTTAAGATTAGTCCG	2.62	2.89	0.394	3	-0.323	4.28	8.13	7.44	5.78	8.65
TCGTGTAGATCAACAGGAGGTTAAGAAAGATCGA	-0.127	1.13	0.0557	0.789	-0.51	1.22	-0.0865	1.04	1.84	1.52
CGTCCCAGGTCATAGGAGGTCAGTGAAGACAGAT	5.9	6.34	4.26	5.07	0.872	4.83	3.87	4.13	1.16	2.74
CGAACTAGGTCAGAACAGGACAGAGAAGGATGAT	1.6	0.878	0.159	0.278	-0.292	2.94	5.04	4.26	1.71	3.03
GCTGCTAGGTCAGATTGGTCAGCTAACGGGTACG	1.36	0.957	-0.166	0.562	-0.238	1.68	0.672	0.718	-0.273	0.427
TCTTGTAGATCAATAGAGCTTAAGAAAGTGCGCT	-0.769	-0.425	-0.995	-0.356	-0.706	0.188	-0.467	0.973	2.31	1.85
ACTATTAGTTGACTTAGGGCAAGCGATACGACGC	0.286	0.302	0.111	0.0469	0.509	0.124	0.824	0.206	0.267	0.144
CGAACTAGGTCTGAACAGGACAGTGAAGGATGAT	-0.499	-0.813	-0.618	-0.891	-0.912	-0.134	0.652	-0.276	-0.221	-0.128
ATCTCTAGGTAACAAGTTTAGTGAAAGAGAGGAC	0.428	0.215	0.326	0.212	0.657	0.577	0.844	1.35	0.486	1.37
ATCTCTAGGTACAGTTCAGTGAAAGATCGATAGA	0.629	0.639	0.57	0.6	1.26	0.51	0.382	0.647	0.518	0.644
ACTAATAGTTGAGACGAGGGCAACCGATAGGTTG	0.996	0.527	-0.147	0.288	0.0115	0.669	0.841	-0.0729	0.0984	0.103
TCTTATAGATCAAAGGTTAAGAAAGCCGAAGCCT	2.06	2.39	0.368	2.31	-0.12	4.55	7.79	7.92	7.61	9.15
CCTTACGGGTCACTCCAGGTTACAGCATCGGAGT	4.9	7.35	2.06	4.72	0.0209	4.42	3.74	3.8	1.1	2.64
ATCTCTAGGTAACAAGTTCAGTGATAGAGAGGAC	0.623	0.613	0.594	0.524	1.01	1.34	1.67	1.87	1.19	1.53
TATACAGGGTCAAAGGCTAGAGTACGAATGTCGA	7.16	6.17	2.74	4.84	2.57	5.93	7.9	7.07	5	6.71
GCGACTGGGGAAAAGCAGGTTACCATAAGGTTGG	-0.282	-0.412	-0.496	0.0547	-1.04	0.442	0.406	0.154	-0.554	0.0241
GCTGGGAGGACAAGGTCAGAGCTTTGTCCGTAGA	1.59	1.84	-0.27	1.45	-0.657	2.47	0.399	1.28	-0.497	0.699
TCATATAGGTAAACGGTGAAAGTCGGTGTGGTAA	0.188	0.878	0.118	0.712	-0.229	2.17	2.41	4.15	4.43	4.57
TCTGCTAGGTAAACGATGGTCAGCTAATCTGCTA	-0.588	-0.334	-0.988	-0.606	-1.07	-0.0928	-0.293	0.636	1.68	1.22
TCAGACAGGTGAAGGCAACTCAGGTACGCAGTCG	0.773	0.656	-0.307	0.471	-0.243	0.995	0.701	1.77	3.36	2.58
CCTGCTAGGTCATGGTCAGTTAATCTACAGTATG	3.84	2.66	0.0744	1.97	-0.163	3.48	2.31	2.88	0.868	2.13
ATCGAAAGGTCGAAGGTTAGTATACCCACCCGAA	4.06	3.5	0.517	3.05	0.649	4.71	4.46	5.12	2.51	4.28
